# Screens: PubChem, National Center for Advancing Translational Sciences (NCATS)
# Most compounds without a hit are left out; they make up all but 9.2% or so of the library.
# SMN2 splice up = enhancers of SMN2 splice variant expression; Potency, µM (highest dose often 46.1 µM), for the others: top-dose activity change, positive = activation, usual class: activators; HEK293 SMN2-luciferase splicing reporter, luminescence, 30-36 h; 210,000 compounds, 2.8% hits; note: % of control where 0% means no effect; nearly all actives have a fitted effect of over 55% in size
#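 qHTS luciferase splicing reporter: luminescence rises when SMN2 exon 7 is included in transfected HEK293 cells. Compound exposure lasted 30-36 h at 37C, with 4.5 mM final sodium butyrate as control, followed by a ONE-Glo read.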
# NPC1 promoter act = NPC1 promoter activation; Potency, µM (top dose mostly 9.22 µM), for the others: at the top dose activation, hits mostly activators; Huh7 NPC1 promoter luciferase reporter, 24 h; 320,000 compounds, 2.4% hits; note: % of control where 0% means no effect; nearly all actives have a fitted effect of over 60% in size
#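 Readout is luciferase luminescence, reflecting NPC1 promoter activation in stably transfected Huh7 cells after 24 h compound exposure at 37 °C in reduced-serum medium with 10% FBS.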
# Rab9 prom act = activates the Rab9 promoter; Huh7 Rab9 promoter-luciferase reporter, luminescence, 24 h; Potency, µM (highest dose often 9.22 µM), for the others: at the highest dose activation, negative = inhibition, most hits filed as activators; 320,000 compounds, 2.8% hits; note: % of control where 0% means no effect; nearly all actives have a fitted effect of over 60% in size
#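 Steps: seed 1500 Huh7 Rab9-luc cells per well, rest 2 h at 37 °C; add compound in DMSO; incubate 24 h; add luciferase reagent, 10 min ambient; read luminescence.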
# FLuc modulator = inhibits or activates purified firefly luciferase, miR-21 counter-screen | 360,000 compounds, 6.9% hits | P08659 | purified FLuc, Km substrates, luminescence inhibition | AID 588342 | Potency, µM (top dose mostly 57.5 µM), for inactives: at the highest dose activity change, negative = inhibition, usual class: inhibitors;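 note: plate controls were vehicle for no effect and reference inhibitor for full effect; nearly all actives have a fitted effect of over 55% in size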
# Target sequence (P08659 whole entry, looked up): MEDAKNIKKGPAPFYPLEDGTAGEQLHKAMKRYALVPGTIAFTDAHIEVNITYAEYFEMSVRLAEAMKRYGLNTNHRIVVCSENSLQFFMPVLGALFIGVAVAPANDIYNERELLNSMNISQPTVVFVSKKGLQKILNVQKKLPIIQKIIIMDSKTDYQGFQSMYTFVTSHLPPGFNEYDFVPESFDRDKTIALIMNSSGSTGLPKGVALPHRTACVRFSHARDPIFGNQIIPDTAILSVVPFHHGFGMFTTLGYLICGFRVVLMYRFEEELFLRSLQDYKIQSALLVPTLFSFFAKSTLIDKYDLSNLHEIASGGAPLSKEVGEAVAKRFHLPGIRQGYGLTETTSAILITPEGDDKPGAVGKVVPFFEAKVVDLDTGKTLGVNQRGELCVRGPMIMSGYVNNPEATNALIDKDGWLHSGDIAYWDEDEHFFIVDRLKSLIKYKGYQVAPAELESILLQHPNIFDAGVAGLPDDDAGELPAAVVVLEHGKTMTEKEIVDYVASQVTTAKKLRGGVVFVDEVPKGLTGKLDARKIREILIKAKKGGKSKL
#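 Purified P. pyralis luciferase (10nM final) with 10uM D-luciferin and 10uM ATP (Km levels) in 50mM Tris acetate pH 7.5, 10mM Mg acetate, 0.01% Tween-20, 0.05% BSA; qHTS 6-point titration, ~60 µM downward; luminescence read.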
# ELG1 genotox = induces genotoxicity in HEK293T cells with luciferase-tagged ELG1; HEK293T ELG1-luciferase reporter, luminescence, 16 h; Potency, µM (top dose mostly 46 µM), for inactives: at the top dose activity change, positive = activation, hits mostly activators; AID 504466; 330,000 compounds, 1.3% hits; note: % of control where 0% means no effect; nearly all actives have a fitted effect of over 60% in size
#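 HEK293T cells expressing luciferase-tagged ELG1 were exposed to compound or DMSO vehicle for 16 hr at 37 °C and 5% CO2. Luciferase activity was then measured with ONE-Glo after 30 min at room temperature.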
# ELG1 repair inh = ELG1-dependent DNA repair inhibition; AID 504467; 330,000 compounds, 2.3% hits; HEK293T ELG1-luciferase reporter, luminescence, 16 h; DNA damage induced by 5-fluorouridine; Potency, µM (top dose mostly 46.1 µM), inactives show top-dose activity change, negative = inhibition, hits mostly inhibitors; note: % is set by controls: 0 for no effect and ±100 for the full control effect; nearly all actives have a fitted effect of over 55% in size
#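 Quantitative HTS, concentration-response format. 2,000 cells/well co-treated with 5-fluorouridine and compound, 16 hr in 5% CO2 at 37 °C; ONE-Glo luminescence read after 30 min.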
# * marks the source's active call; other numbers are inactive results; ? = inconclusive; . = no result shown; [ ] = dose if it differs, or a comment. Calls come from the whole dose curve; as a rule, active = well fitted curve in the direction sought with a large enough effect; inconclusive = small, poorly fitted or top-dose-only effect, or another doubt; inactive = no such curve, though single readings can be large; an effect the other way counts as inactive or inconclusive. Potency is the fitted concentration of half-maximal effect.
SMILES,SMN2 splice up,NPC1 promoter act,Rab9 prom act,FLuc modulator,ELG1 genotox,ELG1 repair inh
C=CCn1c(O)c(N=NC(=S)Nc2cccc(C)c2)c2ccccc21,-68%,-8%,-15%,3%,1%,15%
CCCn1nnc(NC(=O)c2ccc(OC)cc2)n1,?,4µM*,?,21µM*,18µM*,?
CC(C(=O)N1CCc2ccccc21)N1CCN(Cc2ccccc2)CC1 (stereo not given),.,-4%,-2%,2%,-3%,11%
O=c1[nH]c2ccccc2nc1/C=C(\O)c1cccs1,.,4µM*,3.2µM*,?,?,?
O=C(NCC1CCN(S(=O)(=O)c2ccccc2)CC1)Nc1ccccc1,.,2%,-6%,-1%,-8%,7%
Cc1ccc(CNc2nc3ccc(C)cc3n3nnnc23)cc1,3%,.,.,0%,.,.
CCc1ccccc1NC(=S)N(CCN(C)C)Cc1cccs1,-6%,-5%,-1%,-1%,2%,?
CCc1ccc(NC(=O)C(=O)NCCc2sc3nc(-c4ccc(OC)cc4)nn3c2C)cc1,.,.,.,-1%,.,.
Cc1[nH]c2ccccc2c1/C=N/Nc1nc(Nc2ccccc2)nc(N2CCOCC2)n1,-8%,13%,0%,4.8µM*,-10%,23µM*
Cc1ccc(C(=O)COC(=O)c2cccc([N+](=O)[O-])c2)s1,.,11%,7%,4.8µM*,10%,?
Brc1cccc(-c2nc(-c3ccncc3)no2)c1,27%,3.2µM*,5µM*,7.6µM*,?,?
Cc1ccc(CNC(=O)CCCn2c(=O)c3ccccc3n(CC(=O)Nc3ccc(C)c(C)c3)c2=O)cc1,1%,.,.,1%,.,.
CC1(C)Cc2c(sc3c2c(=N)n(Cc2ccco2)c(=O)n3CC(=O)Nc2ccccc2)CO1,?,5%,-1%,-6%,2%,9.2µM*
COc1ccc(S(=O)(=O)NCCc2cn3ccsc3n2)cc1,.,.,.,-7%,.,.
O=C(NCc1ccco1)C(=O)NCC1OCCN1C(=O)c1ccc(Cl)cc1 (stereo not given),.,3%,0%,-3%,0%,7%
COc1ccc(/C=N\NC(=O)c2sccc2C)cc1Cn1nc(C)cc1C,.,-5%,-1%,3%,9.2µM*,?
N#C/C(=C/c1ccc(N2CCCCC2)o1)C(=O)Nc1ccc2ccccc2c1,-48%,6%,6%,3.4µM*,0%,-1%
O=C(/C=C/c1ccccc1)OCCCN=C1NS(=O)(=O)c2ccccc21,-14%,-4%,-8%,-6%,-6%,?
O=c1c(Cl)c(N2CCCCC2)cnn1-c1nc2ccccc2[nH]1,-63%,?,0.11µM*,0.38µM*,?,?
COc1ccccc1NC(=O)c1cc2c(cc1Cl)N1CCCCCC1=NS2(=O)=O,.,.,.,.,0%,-4%
CN(C)c1ccc(/C=N\NC(=O)c2ccc(Cn3cc(Cl)cn3)cc2)cc1,-13%,0%,2%,12µM*,-3%,?
CCOC(=O)c1ccc(NC(=O)C2CCCN(S(=O)(=O)c3ccc(F)cc3)C2)cc1 (stereo not given),-25%,-3%,0%,2%,-37%,16µM*
CC(C)n1cc(CN2CCC(Oc3ccc(C(=O)N4CCCCC4)cc3)CC2)cn1,.,2%,-20%,0%,0%,2%
COC(=O)c1ccc(N/C(C)=C/C(=O)c2ccc(C)o2)cc1,20%,0%,1%,12µM*,18%,?
O=C(/C=C/c1cccc2ccccc12)c1ccncc1,-61%,-8%,-8%,9.5µM*,-6%,26%
c1cc(-c2nnc3sc(C4CCCCC4)nn23)ccn1,-11%,6%,-2%,3%,-23%,9.2µM*
COc1cccc(NC(=O)c2ccc(C(=O)c3ccccc3)o2)c1,20µM*,?,?,6.7µM*,0%,?
